These results are taken from PubChem BioAssay.

Values joined by “and” are separate entries in the source; they are usually repeats but may differ in a detail not shown here. Identical values can stand only once. Inconclusive results are not listed. Active and inactive are the calls of the source. Rule as the data show it, unless noted: active = inhibition above about 80%; inactive = the rest.

Assay [1] in a line: viability rescue of complex I mutant cybrids, primary screen, cell-based, galactose medium, ATP luminescence (AID 1645843;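 active = z-score of at least 1.8 in each of two replicates, scored against plate mean and spread of sample wells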;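 also: positive z means more ATP and so rescue of galactose-driven cybrid death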). The note with it: complex I mutant cybrid cells, 72 h, stronger effect = higher value.
The nature of assay [2]: LFS_MB_1R medulloblastoma cell growth inhibition, synergistic combos for chromothripsis tumors, cisplatin or BGB combos (AID 1671452).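 Also: cells exposed for 96 hours before readout.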 Particulars: LFS_MB_1R medulloblastoma cells, stronger effect = higher value.
A short description of assay [3]: CRL2098 osteosarcoma cell growth inhibition, synergistic combos for chromothripsis tumors, BGB or cisplatin IC20 combos (AID 1671454).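 Also: cells exposed for 96 h before readout; 0% = vehicle DMSO and 100% = killing by high DMSO.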 Particulars: CRL2098 osteosarcoma cells, drug combinations, stronger effect = higher value.
The nature of assay [4]: HD-MB03 medulloblastoma cell growth inhibition, synergistic combos for chromothripsis tumors, BGB or cisplatin IC20 combos (AID 1671455; in the data active = inhibition above about 83%;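 also: 0% = vehicle DMSO and 100% = high DMSO as cytotoxic control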). The note with it: HD-MB03 medulloblastoma cells, stronger effect = higher value.
Assay [5] in a line: UWB1.289 ovarian carcinoma cell growth inhibition, synergistic combos for chromothripsis tumors, BGB or cisplatin combos (AID 1671456).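 Also: cells exposed to compound for four days; 0% = vehicle DMSO and 100% = killing by high DMSO.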 Particulars: UWB1.289 ovarian carcinoma cells, stronger effect = higher value.
Assay [6] can be described thus: LFS_MB_2R medulloblastoma cell growth inhibition, synergistic combos for chromothripsis tumors, cisplatin combos (AID 1671457).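 Also: cells exposed to compound for four days before readout.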 Particulars: LFS_MB_2R medulloblastoma cells, stronger effect = higher value.
The nature of assay [7]: UWB1.289_BRCA1 ovarian cancer growth, cell-based, BGB or cisplatin combinations (AID 1671459). Particulars: UWB1.289 BRCA1 ovarian carcinoma, drug combinations, stronger effect = higher value.
A short description of assay [8]: human astrocyte viability loss, single and combined drugs, cytotoxicity control for chromothriptic childhood tumor combination screen, cell-based, BGB or cisplatin IC20 combos (AID 1671460).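 Also: cells exposed to compounds for 96 hours before viability readout; 0% = vehicle and 100% = killing control.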 Particulars: Human astrocytes, drug combinations, stronger effect = higher value.
Assay [9] is described as follows: growth inhibition of BT084 medulloblastoma cells, cell-based, ICGC_MB145, cisplatin and BGB IC40 combos (AID 1671461).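 Also: cells exposed to drugs for 96 hours; 0% = vehicle DMSO and 100% = high DMSO full killing control.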 The note with it: drug combinations, stronger effect = higher value.
Assay [10] is described as follows: growth inhibition of RCMB18 medulloblastoma cells, cell-based, cisplatin and BGB IC40 combos (AID 1671462).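 Also: cells exposed to compound for four days.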 Particulars: stronger effect = higher value.
Assay [11] is described as follows: growth inhibition of CRL1545 osteosarcoma cells, cell-based, cisplatin and BGB IC20 combos (AID 1671464).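 Also: cells exposed to compound for 96 hours before readout; 0% = vehicle DMSO and 100% = high DMSO killing control.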 Particulars: stronger effect = higher value.
The target of assay [12] is Mitogen-activated protein kinase 7 (Homo sapiens) (UniProt Q13164). In words: ERK5 transactivation activators in reporter cells, primary screen, cell-based, HTS (AID 1508626;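 active = luciferase signal above three times the same-plate solvent-only control wells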;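 also: luciferase driven by Gal4-ERK5 fusion binding five Gal4 sites before minimal TATA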). Particulars: HeLa Gal4-ERK5 transactivation, 18 h, at 5 µM, stronger effect = higher value.
Assay [13] has as its target ATP-dependent translocase ABCB1 (Homo sapiens) (UniProt P08183). In words: MDR1 (ABCB1) efflux transporter inhibition, cell-based (AID 377; in the data active = fluorescence slope change above about 50%). The note with it: MDR1-expressing cells, fluorescent substrate accumulation slope; stronger effect = higher value; concentration not given here.
The mark [14] stands for this setting: measured here: combination with BGB IC40, at 0.05 µM.
Setting [15] is: measured here: combination with cisplatin, at 0.5 µM.
The mark [16] stands for this setting: measured here: combination with cisplatin, at 5 µM.
[17] abbreviates: measured here: combination with BGB at IC20, at 0.5 µM.
Setting [18] is: measured here: combination with cisplatin at IC20, at 0.5 µM.
[19] abbreviates: measured here: combo with BGB at IC20, at 0.5 µM.
[20] abbreviates: measured here: combo with cisplatin at IC20, at 0.5 µM.
Where [21] appears, read: measured here: inhibition with BGB combination, at 0.05 µM.
[22] abbreviates: measured here: inhibition with cisplatin combination, at 0.05 µM.
Where [23] appears, read: BGB combination, concentration series, at 5 µM.
The mark [24] stands for this setting: cisplatin combination, concentration series, at 5 µM.
Setting [25] is: measured here: combo with BGB IC20, at 0.5 µM.
[26] abbreviates: measured here: combo with cisplatin IC20, at 0.5 µM.
Setting [27] is: cisplatin combination, at 0.5 µM.
Setting [28] is: measured here: BGB IC40 combination 0.05 uM, at 0.05 µM.
Setting [29] is: measured here: BGB IC40 combination, at 0.05 µM.
[30] abbreviates: measured here: with BGB IC20 combination, at 0.5 µM.
Setting [31] is: measured here: with cisplatin IC20 combination, at 0.5 µM.

ATP-dependent translocase ABCB1 (Homo sapiens), sequence (P08183 whole entry, looked up): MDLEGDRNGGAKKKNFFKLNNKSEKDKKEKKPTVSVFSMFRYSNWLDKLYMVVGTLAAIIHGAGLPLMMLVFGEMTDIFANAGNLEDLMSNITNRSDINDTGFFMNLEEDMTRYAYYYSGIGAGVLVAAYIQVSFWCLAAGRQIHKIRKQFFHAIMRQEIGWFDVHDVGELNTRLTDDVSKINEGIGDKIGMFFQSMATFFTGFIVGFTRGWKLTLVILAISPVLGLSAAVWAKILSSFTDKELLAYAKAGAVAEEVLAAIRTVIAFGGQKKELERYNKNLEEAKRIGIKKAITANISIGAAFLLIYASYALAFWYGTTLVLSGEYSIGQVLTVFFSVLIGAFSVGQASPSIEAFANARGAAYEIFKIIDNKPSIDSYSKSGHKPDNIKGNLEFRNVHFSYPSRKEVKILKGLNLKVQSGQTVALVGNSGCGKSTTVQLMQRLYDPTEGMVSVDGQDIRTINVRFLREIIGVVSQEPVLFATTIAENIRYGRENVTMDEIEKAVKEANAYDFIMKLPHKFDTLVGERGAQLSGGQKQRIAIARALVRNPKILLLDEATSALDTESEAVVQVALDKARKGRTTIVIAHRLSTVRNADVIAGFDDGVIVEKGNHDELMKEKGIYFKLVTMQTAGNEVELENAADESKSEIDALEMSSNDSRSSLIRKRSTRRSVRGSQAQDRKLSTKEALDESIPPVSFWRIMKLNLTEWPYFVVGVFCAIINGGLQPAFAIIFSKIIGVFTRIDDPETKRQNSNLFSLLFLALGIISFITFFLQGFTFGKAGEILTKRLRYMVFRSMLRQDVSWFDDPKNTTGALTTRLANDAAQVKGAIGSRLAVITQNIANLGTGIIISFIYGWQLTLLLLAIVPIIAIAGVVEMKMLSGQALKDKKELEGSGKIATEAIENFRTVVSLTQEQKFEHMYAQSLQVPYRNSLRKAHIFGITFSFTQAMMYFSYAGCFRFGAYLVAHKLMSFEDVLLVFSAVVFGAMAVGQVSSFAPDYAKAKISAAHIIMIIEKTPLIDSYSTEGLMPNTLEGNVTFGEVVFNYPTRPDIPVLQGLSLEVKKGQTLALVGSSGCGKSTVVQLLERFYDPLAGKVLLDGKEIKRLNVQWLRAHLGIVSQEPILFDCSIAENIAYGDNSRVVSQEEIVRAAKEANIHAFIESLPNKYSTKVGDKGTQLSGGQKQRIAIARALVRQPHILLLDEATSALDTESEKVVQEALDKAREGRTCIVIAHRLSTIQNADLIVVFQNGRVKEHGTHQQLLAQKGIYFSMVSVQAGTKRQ
Mitogen-activated protein kinase 7 (Homo sapiens), sequence (Q13164 whole entry, looked up, the tested form may be a part): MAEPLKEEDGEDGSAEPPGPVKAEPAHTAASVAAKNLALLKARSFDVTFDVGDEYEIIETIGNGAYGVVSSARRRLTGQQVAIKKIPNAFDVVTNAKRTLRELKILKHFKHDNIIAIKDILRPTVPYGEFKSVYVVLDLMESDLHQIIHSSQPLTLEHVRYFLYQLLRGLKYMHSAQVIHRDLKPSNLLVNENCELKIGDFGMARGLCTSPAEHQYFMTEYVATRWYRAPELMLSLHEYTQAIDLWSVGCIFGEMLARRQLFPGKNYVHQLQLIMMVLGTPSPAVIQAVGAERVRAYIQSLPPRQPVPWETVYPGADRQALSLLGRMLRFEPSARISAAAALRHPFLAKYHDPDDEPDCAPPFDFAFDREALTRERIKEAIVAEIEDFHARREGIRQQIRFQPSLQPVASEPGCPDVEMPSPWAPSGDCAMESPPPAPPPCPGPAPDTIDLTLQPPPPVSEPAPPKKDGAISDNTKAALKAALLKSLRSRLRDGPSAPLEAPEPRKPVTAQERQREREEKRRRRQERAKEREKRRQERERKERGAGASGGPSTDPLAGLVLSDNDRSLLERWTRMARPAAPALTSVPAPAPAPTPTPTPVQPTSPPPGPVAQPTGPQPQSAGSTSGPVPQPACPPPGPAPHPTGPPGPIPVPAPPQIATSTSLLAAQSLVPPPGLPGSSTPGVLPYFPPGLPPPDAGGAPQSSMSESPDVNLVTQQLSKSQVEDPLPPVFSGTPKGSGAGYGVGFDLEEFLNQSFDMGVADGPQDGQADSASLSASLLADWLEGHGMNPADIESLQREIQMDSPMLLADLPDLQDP

Consider `Nc1ccc2cc3ccc(N)cc3nc2c1`, for which the z-score in assay [1] is -2.66 (inactive). For the same molecule, the inhibition in assay [2] (at 0.5 µM) was -22.9% (inactive); in assay [2] (setting [14]), -30.9%; in assay [2] (setting [15]), -45.7%; in [2] (setting [16]), 99.1%; in assay [3] (at 0.5 µM), -33.9% (inactive); in [3] (setting [17]), -34.4%. In addition, the inhibition was -50.2% in assay [3] (setting [18]); -6.54% (inactive) in [4] (at 0.5 µM); 19.2% in [4] (setting [19]); -34.6% in [4] (setting [20]); -1.27% (inactive) in assay [5] (at 0.5 µM); -20.6% in assay [5] (setting [21]). The inhibition in assay [5] (setting [22]) was -13.2%; in assay [6] (at 0.5 µM) it was -9.07% (inactive); in assay [6] (setting [15]) it was -2.23%; in assay [6] (setting [16]) it was 84.3%; in [7] (setting [23]), 100%; in assay [7] (at 0.5 µM), -1.03% (inactive). The inhibition was 115% in assay [7] (setting [24]); -4.99% (inactive) in assay [8] (at 0.5 µM); 0.031% in assay [8] (setting [25]); -30.9% in [8] (setting [26]); -51.8% (inactive) in assay [9] (at 0.5 µM); -55.3% in assay [9] (setting [27]). Moreover, the inhibition in [9] (cisplatin combination, at 5 µM) was 80.4%; in assay [9] (setting [28]), -6.84%; in assay [9] (single agent, at 5 µM) it was 89.8%; in [10] (at 0.5 µM), -8.62% (inactive); in assay [10] (cisplatin combo, at 5 µM), 83.1%; in assay [10] (setting [29]) it was 9.55%. In addition, the inhibition in assay [10] (setting [15]) is -20.8%; in assay [10] (single agent, at 5 µM), 73.5%; in [11] (at 0.5 µM), -34.4% (inactive); in [11] (setting [30]) it was -17.3%; in [11] (setting [31]) it was -43%; in [11] (single agent, at 0.05 µM) it was -52.5%. The inhibition in [11] (single agent, at 5 µM) came out at 100%.

As to `CC[N+](CC)(CC(=O)Nc1c(C)cccc1C)Cc1ccccc1`, the luciferase signal in [12] is 36 AU (inactive).

`CC(C)(C)C(=O)C(Oc1ccc(Cl)cc1)n1ccnc1` (stereo unspecified): the z-score in [1] was -0.18 (inactive).

Turning to `CC(=O)CC(c1ccc([N+](=O)[O-])cc1)c1c(O)c2ccccc2oc1=O` (stereo unspecified), in [13], the fluorescence slope change is 22.3% (inactive).

Turning to `C[C@@H](O)[C@H]1C(=O)N2C(C(=O)O)=C(SCCN=CN)C[C@H]12`, the z-score in assay [1] is -0.195 (inactive) and 0.375 (inactive).

Take `Oc1c(I)cc(Cl)c2cccnc12`: the luciferase signal in [12] is 52 AU (inactive).

As for `CC1CCc2c(N3CCC(O)CC3)c(F)cc3c(=O)c(C(=O)O)cn1c23` (stereo unspecified), in assay [1], the z-score was 1.2 (inactive).

On to `O=c1cc[nH]c(=O)[nH]1`, for which the inhibition in assay [2] (at 0.5 µM) is -40% (inactive); in [2] (setting [14]), -59%; in [2] (setting [15]), -48%; in [2] (setting [16]), -36.2%; in [3] (at 0.5 µM), -92.2% (inactive); in [3] (setting [17]), -94.9%. For the same molecule, the inhibition was -107% in assay [3] (setting [18]); -17.8% (inactive) in assay [4] (at 0.5 µM); -14.7% in assay [4] (setting [19]); -22.4% in [4] (setting [20]); -18% (inactive) in [5] (at 0.5 µM); -36% in assay [5] (setting [21]). Besides, the inhibition is -27.8% in [5] (setting [22]); -17.4% (inactive) in assay [6] (at 0.5 µM); -11.9% in assay [6] (setting [15]); -19.1% in [6] (setting [16]); -12.9% in assay [7] (setting [23]); -25% (inactive) in assay [7] (at 0.5 µM). Moreover, the inhibition in assay [7] (setting [24]) was -6.49%; in [8] (at 0.5 µM) it was -8.86% (inactive); in assay [8] (setting [25]), 4.39%; in assay [8] (setting [26]), -31.7%; in [9] (at 0.5 µM), -12.8% (inactive); in [9] (setting [27]) it was -14.2%. The inhibition was -53.2% in [9] (cisplatin combination, at 5 µM); -11.4% in assay [9] (setting [28]); -17.3% in assay [9] (single agent, at 5 µM); -17.6% (inactive) in assay [10] (at 0.5 µM); -19.1% in [10] (cisplatin combo, at 5 µM); -3.59% in assay [10] (setting [29]). Moreover, the inhibition in [10] (setting [15]) is -29.1%; in [10] (single agent, at 5 µM), -18.8%; in assay [11] (at 0.5 µM) it was -72% (inactive); in assay [11] (setting [30]), -50.2%; in assay [11] (setting [31]), -82.8%; in assay [11] (single agent, at 0.05 µM), 4.62%. The inhibition in assay [11] (single agent, at 5 µM) was -35%.

Turning to `O=C(Oc1cccc2cccnc12)c1ccccc1`, the luciferase signal in assay [12] was 44 AU (inactive).

Take `CCCCOC(=O)c1ccc(O)cc1`: the luciferase signal in assay [12] was 88 AU (inactive).

Take `COc1cc(C(=O)N2CCOCC2)cc(OC)c1OC`: the luciferase signal in assay [12] is 48 AU (inactive).

Consider `O=C(CCCN1CCC(O)(c2ccc(Br)cc2)CC1)c1ccc(F)cc1`, for which the luciferase signal in [12] is 52 AU (inactive).

For `CN(C(=O)C(Cl)Cl)c1ccc(OC(=O)c2ccco2)cc1`, the luciferase signal in assay [12] was 44 AU (inactive).

Consider `CN1CCC(=C2c3ccccc3CCc3cccnc32)CC1`, for which, in [1], the z-score was 0.04 (inactive).

Regarding `CN1C(=O)OC(C)(C)C1=O`, the fluorescence slope change in assay [13] was 1.5% (inactive).

As for `N=C(N)N1CCc2ccccc2C1`, the z-score in assay [1] is 0.125 (inactive).

Take `CCN(CC)CCc1nc(-c2ccccc2)no1`: the fluorescence slope change in assay [13] was 14.4% (inactive).

For `OC1(c2ccc(Cl)c(C(F)(F)F)c2)CCN(CCCC(c2ccc(F)cc2)c2ccc(F)cc2)CC1`, the luciferase signal in assay [12] is 60 AU (inactive).

On to `CC(C(=O)O)c1ccc2c(c1)Cc1cccnc1O2` (stereo unspecified), for which the z-score in assay [1] was 0.415 (inactive).

Consider `Cc1ncc(CO)c(CO)c1O`, for which the luciferase signal in assay [12] is 160 AU (inactive).

With `CCOc1ccc2nc(S(N)(=O)=O)sc2c1`, the luciferase signal in assay [12] was 40 AU (inactive).

`O=C(N/N=C/c1ccc([N+](=O)[O-])o1)c1ccc(O)cc1`: the fluorescence slope change in assay [13] is -24% (inactive).

As for `CC1CC(OC(=O)c2ccccc2O)CC(C)(C)C1` (stereo unspecified), the luciferase signal in [12] is 140 AU (inactive).

For `CCOc1nc2cccc(C(=O)O)c2n1Cc1ccc(-c2ccccc2-c2nn[nH]n2)cc1`, the z-score in assay [1] is 0.64 (inactive).

As for `CCCCOc1cc(C(=O)OCCN(CC)CC)ccc1N`, the z-score in assay [1] was 0.26 (inactive).

With `CC(=O)Oc1cc(C(C)C)c(OCCN(C)C)cc1C`, in assay [1], the z-score is 0.335 (inactive).

As for `CNCCc1ccccn1`, the fluorescence slope change in [13] is 28.1% (inactive). In addition, in assay [12], the luciferase signal is 64 AU (inactive).

`CC(=O)N[C@@H](CC(C)C)C(=O)O`: the luciferase signal in assay [12] was 56 AU (inactive).

`CCCCCCC[N+](CC)(CC)CCCCc1ccc(Cl)cc1`: the fluorescence slope change in assay [13] was 178% (active).

Turning to `Cc1cccc(C)c1NC(=O)CN1CCN(CCCC(c2ccc(F)cc2)c2ccc(F)cc2)CC1`, the fluorescence slope change in [13] is 64.3% (active).

Regarding `COc1cc(N)c(Cl)cc1C(=O)NC1CCN(CCCOc2ccc(F)cc2)CC1OC` (stereo unspecified), in assay [13], the fluorescence slope change is 62% (active).

With `CN(C)CCCOc1nn(Cc2ccccc2)c2ccccc12`, the fluorescence slope change in [13] is 153% (active).

A word on the inhibition: it is the change of the read-out against control, counted positive when it falls.
